Results filed as inconclusive are left out. Activity calls are given as the source filed them. Calls follow the shape of the dose curve; as a rule, active = well fitted inhibition curve with a large enough effect; inconclusive = small, poorly fitted or top-dose-only effect; inactive = flat fitted curve, though single readings scatter.
Biological target: Tyrosyl-DNA phosphodiesterase 1 (Homo sapiens) (UniProt Q9NUW8)
Assay: Confirmation Assay for Inhibitors of Tyrosyl-DNA Phosphodiesterase (TDP1) (AID 489007); also: nearly all actives have a fitted effect of over 40% in size
Conditions: recombinant human TDP1 enzymatic activity, dose-response
Procedure, shortened: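 Recombinant E. coli-expressed Tdp1 (1 nM final) was preincubated with compounds 15 min at room temperature, then reacted 5 min with 15 nM 5'-biotin/3'-phosphotyrosine-FITC DNA substrate; cleavage read as loss of AlphaScreen signal (10 ug/ml beads, 10 min).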
Potency is read from the fitted curve at half-maximal effect.

Tyrosyl-DNA phosphodiesterase 1 (Homo sapiens), sequence (Q9NUW8 whole entry, looked up): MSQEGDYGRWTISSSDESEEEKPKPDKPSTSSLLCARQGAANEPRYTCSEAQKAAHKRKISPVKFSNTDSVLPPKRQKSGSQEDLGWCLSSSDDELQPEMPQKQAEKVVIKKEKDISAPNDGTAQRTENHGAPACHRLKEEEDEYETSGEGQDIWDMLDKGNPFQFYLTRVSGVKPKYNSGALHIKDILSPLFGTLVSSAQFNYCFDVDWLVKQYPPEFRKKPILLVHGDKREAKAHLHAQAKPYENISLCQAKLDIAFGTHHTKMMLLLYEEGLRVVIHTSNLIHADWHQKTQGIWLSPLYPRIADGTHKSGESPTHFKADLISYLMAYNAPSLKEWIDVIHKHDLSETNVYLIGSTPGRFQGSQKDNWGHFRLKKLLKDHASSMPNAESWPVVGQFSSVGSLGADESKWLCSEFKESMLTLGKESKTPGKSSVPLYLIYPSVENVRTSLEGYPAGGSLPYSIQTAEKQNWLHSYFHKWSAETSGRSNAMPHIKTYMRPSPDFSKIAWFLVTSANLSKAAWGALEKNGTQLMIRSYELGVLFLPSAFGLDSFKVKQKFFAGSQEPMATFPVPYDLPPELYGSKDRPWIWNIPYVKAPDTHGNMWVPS

Potency, active:
CCOC(=O)c1sc2nc3c(SCCC(=O)O)cc(C(=O)c4cc(OC)ccc4O)cn3c(=O)c2c1C 2.82 µM
Cc1ccccc1Nc1cccc2nonc12 100 µM
COc1ccc2cc(C(=O)Nc3ccccc3)sc(=O)c2c1OC 56.2 µM
NC(=O)COC(=O)c1ccc(S(=O)(=O)NCc2ccco2)cc1 126 µM
Cc1ccc(-c2nc3c(c(SCC(=O)Nc4cccc(C(=O)O)c4)n2)Cc2cccc(C)c2O3)cc1 4.08 µM
CCCCNC(=O)COC(=O)c1ccc(Cl)c(S(=O)(=O)N2CCCC2)c1 100 µM
Fc1ccc(C2CC(c3cccs3)=NN2c2ccccc2)cc1 (stereo unspecified) 15.8 µM
Nc1ccc2c(c1Cl)C(=O)c1ccc(N)c(Cl)c1C2=O 3.55 µM
C=C1c2cccc(OC)c2O[C@H](C(=O)OCC)[C@@H]1CCCCCC 0.0251 µM
O=C1NN(c2ccccc2)C(=O)/C1=C/c1ccc(-c2ccc(Cl)c(C(=O)O)c2)o1 7.08 µM
c1ccc(N2N=C(c3cccs3)CC2c2ccco2)cc1 (stereo unspecified) 112 µM
Cc1cc(C=O)c(C)n1-c1cccc(C(=O)O)c1 7.94 µM
O=c1cc(CCl)nc2sc3ccccc3n12 14.1 µM
Cn1c(-n2cccc2)c(-c2c(-c3ccccc3)[nH]c3c2c(=O)[nH]c(=O)n3C)c(=O)[nH]c1=O 100 µM
CCOC(=O)c1sc(NC(=O)C2CC=CCC2C(=O)O)nc1C (stereo unspecified) 39.8 µM
CCCn1c(SCC(=O)NC(=O)NCc2ccco2)n[nH]c1=O 25.1 µM

Reference: PubChem BioAssay (NCATS)
